From PubChem BioAssay AID1159580 (chemical genetic matrix, 2015)
The whole screen tested about 5,500 compounds, of which about 2,000 (36%) were called active. Roughly 18% stayed inconclusive and do not appear here. Cut-off read from the data, not from the text of the source: active = normalized growth mostly below about 0.91 (no sharp cut-off); inconclusive = no clear call, values can overlap the other calls; inactive = mostly above about 0.92. Some of the results follow.

Experiment: chemical genetic growth profiling, strain panel (AID 1159580);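 note: tested at 20 µM; growth read once vehicle control cultures reached saturation at 30 °C; 1 = growth at the plate median or of vehicle wells; lower values mean less growth of the strain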
Settings: S. cerevisiae deletion strains, growth OD

Measured: normalized growth

Cc1ccc(C(=O)O/N=C(/N)CSc2ncccc2C(F)(F)F)cc1
inactive: locus YAR019C, strain CDC15, stronger effect = lower value 1 | locus YBL105C, strain PKC1, stronger effect = lower value 1.01 | locus YBR135W, strain CKS1, stronger effect = lower value 1 | locus YBR136W, strain MEC1, stronger effect = lower value 1.01 | locus YBR160W, strain CDC28, stronger effect = lower value 1 | locus YDL017W, strain CDC7, stronger effect = lower value 1.01 | locus YDL028C, strain MPS1, stronger effect = lower value 0.989 | locus YDL101C, strain DUN1, stronger effect = lower value 1 | locus YDL108W, strain KIN28, stronger effect = lower value 1 | locus YDL132W, strain cdc53, stronger effect = lower value 1.01 | locus YDL214C, strain PRR2, stronger effect = lower value 0.991 | locus YDR052C, strain DBF4, stronger effect = lower value 1.01 | locus YDR054C, strain cdc34, stronger effect = lower value 1.01 | locus YDR226W, strain ADK1, stronger effect = lower value 1.02 | locus YDR477W, strain SNF1, stronger effect = lower value 0.994 | locus YER123W, strain YCK3, stronger effect = lower value 0.995 | locus YER133W, strain GLC7, stronger effect = lower value 0.976 | locus YFL009W, strain cdc4, stronger effect = lower value 0.994 | locus YFL029C, strain CAK1, stronger effect = lower value 1 | locus YFR003C, strain YPI1, stronger effect = lower value 1 | locus YFR019W, strain FAB1, stronger effect = lower value 0.955 | locus YFR028C, strain CDC14, stronger effect = lower value 1.01 | locus YGR040W, strain KSS1, stronger effect = lower value 0.998 | locus YGR052W, strain FMP48, stronger effect = lower value 1.02 | locus YGR092W, strain DBF2, stronger effect = lower value 1 | locus YHR030C, strain SLT2, stronger effect = lower value 0.982 | locus YHR079C, strain IRE1, stronger effect = lower value 0.793 | locus YHR082C, strain KSP1, stronger effect = lower value 1.19 | locus YHR205W, strain SCH9, stronger effect = lower value 0.988 | locus YIL147C, strain SLN1, stronger effect = lower value 1.01 | locus YJL095W, strain BCK1, stronger effect = lower value 0.887 | locus YJL128C, strain PBS2, stronger effect = lower value 0.988 | locus YJL157C, strain FAR1, stronger effect = lower value 0.997 | locus YJR016C, strain ILV3, stronger effect = lower value 1.01 | locus YJR066W, strain TOR1 (second series), stronger effect = lower value 0.975 | locus YJR066W, strain TOR1, stronger effect = lower value 1.16 | locus YKL048C, strain ELM1, stronger effect = lower value 0.991 | locus YKL067W, strain YNK1, stronger effect = lower value 0.996 | locus YKL101W, strain HSL1, stronger effect = lower value 1 | locus YKL193C, strain SDS22, stronger effect = lower value 1.01 | locus YKL203C, strain TOR2, stronger effect = lower value 1.07 | locus YLR133W, strain CKI1, stronger effect = lower value 1 | locus YLR403W, strain SFP1, stronger effect = lower value 0.976 | locus YML070W, strain DAK1, stronger effect = lower value 0.988 | locus YMR001C, strain CDC5, stronger effect = lower value 1.01 | locus YMR205C, strain PFK2 (second series), stronger effect = lower value 0.993 | locus YMR277W, strain FCP1, stronger effect = lower value 1.01 | locus YNL006W, strain LST8, stronger effect = lower value 1.01 | locus YNL020C, strain ARK1, stronger effect = lower value 1 | locus YNL161W, strain CBK1, stronger effect = lower value 1.01 | locus YNL183C, strain NPR1, stronger effect = lower value 0.951 | locus YNL207W, strain RIO2, stronger effect = lower value 1.02 | locus YNL222W, strain SSU72, stronger effect = lower value 1 | locus YNL307C, strain MCK1 (second series), stronger effect = lower value 1.01 | locus YOL078W, strain AVO1, stronger effect = lower value 1 | locus YOL136C, strain PFK27, stronger effect = lower value 0.994 | locus YOR061W, strain CKA2, stronger effect = lower value 0.982 | locus YOR119C, strain RIO1, stronger effect = lower value 1.02 | locus YOR231W, strain MKK1, stronger effect = lower value 0.821 | locus YOR329C, strain SCD5, stronger effect = lower value 1.01 | locus YPL031C, strain PHO85, stronger effect = lower value 1 | locus YPL153C, strain RAD53, stronger effect = lower value 0.984 | locus YPL204W, strain HRR25, stronger effect = lower value 0.994 | locus YPL209C, strain IPL1, stronger effect = lower value 1.01 | locus YPL256C, strain CLN2, stronger effect = lower value 0.884 | locus YPR025C, strain CCL1, stronger effect = lower value 1 | locus YPR106W, strain ISR1, stronger effect = lower value 1.01 | locus YPR111W, strain DBF20, stronger effect = lower value 1 | strain NNK1, stronger effect = lower value 1.02 | strain TSCII, stronger effect = lower value 1.01
active: locus YLR113W, strain HOG1, stronger effect = lower value 0.828
